Records with an inconclusive call do not appear. Calls of active or inactive are those of the source.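 The calls were made as follows, unless noted: active = RAM network inhibition above 8.4% in each of two replicates, 3 SD over the compound average; inconclusive = above 8.4% inhibition in only one replicate; inactive = 8.4% inhibition or less in each replicate.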
Experiments:
[1] = Her2 expression decrease, cell viability multiplex – SKBR3 breast tumor cells, AlphaScreen, ATP viability, primary screen (AID 461;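 active = Her2 level under about 52% in both replicate screens, with viability over 70% of control, limit read from the data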;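 as to Her2 level: lower value means less Her2 protein in the cells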;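 as to viability: percent of carrier control wells set as 100% viability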); conditions: SKBR3 Her2 protein level, 18-24 h, measured here: SKBR3 viability, ATP luminescence, at 10 µM
[2] = target: Receptor tyrosine-protein kinase erbB-2 (Homo sapiens) (UniProt P04626); test: as above; conditions: 18-24 h, at 10 µM, stronger effect = lower value
[3] = reduced viability of SK-BR-3 breast cancer cells – cell-based, 24 h, human, pilot screen (AID 572;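 active = viability at or below 10% of carrier control in both of two separate runs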;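 also: compound exposure lasted between 18 and 24 h rather than exactly 24 h; 100% = carrier-treated control wells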); conditions: SK-BR-3 viability, CellTiter-Glo luminescence, at 10 µM, stronger effect = lower value
[4] = HUVEC growth inhibition – cell-based, human, primary screen (AID 575;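 active = viability at or below 30% in both replicate assays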;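 also: 100% = median of untreated cell wells with 0.1% DMSO on each plate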); conditions: HUVEC proliferation, CellTiter-Glo luminescence, 72 h; at 10 µM; stronger effect = lower value
[5] = H69AR cell proliferation blockers – human, duplicate replicates, primary screen (AID 580;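 active = viability at or under a set limit in both replicates, limit being median viability minus 3 SD, cut at about 48% in these data, passing the limit was not always enough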;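 also: 100% = mean luminescence of untreated wells and 0% = no signal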); conditions: H69AR lung tumor cells viability, ATP luminescence, 72 h; at 10 µM; stronger effect = lower value
[6] = MRP1 drug-resistance reversers in H69AR cells – cell-based, doxorubicin co-treatment, pilot screen (AID 601;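 active = viability loss from added drug above about 55%, and viability with drug at most 40%, in both replicates, limit read from the data, passing the limit was not always enough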); conditions: CellTiter-Glo, 72 h, at 10 µM; for differential viability (reversal): stronger effect = higher value
[7] = yeast transport mutant growth inhibition pilot in 384-well plates, post-Golgi transport modulator project (AID 636; in the data active = inhibition above about 31%); conditions: absorbance 615 nm, about 18 h, stronger effect = higher value
[8] = growth suppression of yeast trafficking mutant, preliminary HTS, modulators of trafficking downstream of Golgi apparatus project, 1536-format plate, OD 615 nm (AID 637; in the data active = inhibition above about 30%); conditions: yeast transport mutant growth, absorbance 615 nm, 18 h; stronger effect = higher value
[9] = S. cerevisiae growth inhibition in permissive medium (OD615), pilot counter-assay for S. cerevisiae lifespan shortening project, permissive growth control (AID 705;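 active = growth inhibition above 25% in both replicates, a cutoff set 3 SD above the mean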); conditions: OD615, 24 h, at 10 µM, stronger effect = higher value
[10] = S. cerevisiae growth inhibition in restrictive medium, OD615, pilot screen, restrictive growth control, yeast lifespan reduction project (AID 706;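 active = growth inhibition above a set limit, 3 SD over mean compound inhibition, in both replicates, cut at about 43% in these data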;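 also: modified DeaD lifespan yeast strain shifted to restrictive glucose medium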); conditions: OD615, 48 h, at 10 µM, stronger effect = higher value
[11] = doxorubicin toxicity protection in MRP-1 cells – H69AR cells, CellTiter-Glo, duplicate, MRP-1 activator project, pilot screen (AID 807;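 active = viability increase at or above a cutoff of the median across tested compounds plus 3 SD, cut at about 8.5% in these data, passing the limit was not always enough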;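 also: compound pretreatment 18-22 h then 72 h combined with doxorubicin; 0% = doxorubicin alone and 100% = vehicle without doxorubicin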); conditions: H69AR viability with doxorubicin, CellTiter-Glo luminescence; at 10 µM; stronger effect = higher value
[12] = viability of HCT116 without oncogenic beta-catenin – human colon tumor cells, pilot screen (AID 823;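 active = cell viability at or below a set limit in both duplicate runs, the limit being the all-compound median minus 4 SD, cut at about 23% in these data, passing the limit was not always enough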;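 also: 0% = wells killed by 20 µM Hyamine and 100% = untreated DMSO cell wells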); conditions: HCT116 beta-catenin knockout viability, CellTiter-Glo, 60 h; at 10 µM; stronger effect = lower value
[13] = viability of PTEN-null HCT116 cells – cell-based, HCT116 clonal line, CellTiter-Glo, pilot screen (AID 824;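 active = viability at or below 27.92% in each of two runs, the all-compound median minus 4 SD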;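 also: 0% = 20 µM Hyamine control and 100% = vehicle cell control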); conditions: HCT116 PTEN-deleted viability, 60 h, at 10 µM, stronger effect = lower value
[14] = RAM pathway blockade in budding yeast – dse1pr::URA3 reporter, 5-FOA selection, pilot screen (AID 869;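 active = inhibition over a set limit, the all-compound mean plus 3 SD, in both replicate runs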;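 also: 0% = DMSO wells with no growth and 100% = 10 µM 1-NA-PP1 with full growth; RAM network block rescues cells from 5-FOA so hits raise OD615 growth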); conditions: S. cerevisiae dse1pr::URA3 5-FOA growth, OD615, 2 d; at 10 µM; stronger effect = higher value; strain carries analog-sensitive mutant Cbk1 kinase
[15] = RAM signaling pathway blockade in yeast – S. cerevisiae, Pdr1DBD-CYC8 efflux-inhibited sensitized strain, primary screen (AID 1298);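 also: 0% = DMSO untreated cells without growth and 100% = 10 µM 1-NA-PP1 full growth; higher means more yeast growth rescued from 5-FOA killing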; conditions: S. cerevisiae cbk1-as DSE1-URA3 strain, 5-FOA growth OD615, 2 d; at 50 µM; stronger effect = higher value
[16] = H69AR cells + 2 uM doxorubicin, measured here: viability with 2 uM doxorubicin, stronger effect = lower value
[17] = H69AR cells, compound alone cytotoxicity

Sequence of Receptor tyrosine-protein kinase erbB-2 (Homo sapiens) (P04626 whole entry, looked up): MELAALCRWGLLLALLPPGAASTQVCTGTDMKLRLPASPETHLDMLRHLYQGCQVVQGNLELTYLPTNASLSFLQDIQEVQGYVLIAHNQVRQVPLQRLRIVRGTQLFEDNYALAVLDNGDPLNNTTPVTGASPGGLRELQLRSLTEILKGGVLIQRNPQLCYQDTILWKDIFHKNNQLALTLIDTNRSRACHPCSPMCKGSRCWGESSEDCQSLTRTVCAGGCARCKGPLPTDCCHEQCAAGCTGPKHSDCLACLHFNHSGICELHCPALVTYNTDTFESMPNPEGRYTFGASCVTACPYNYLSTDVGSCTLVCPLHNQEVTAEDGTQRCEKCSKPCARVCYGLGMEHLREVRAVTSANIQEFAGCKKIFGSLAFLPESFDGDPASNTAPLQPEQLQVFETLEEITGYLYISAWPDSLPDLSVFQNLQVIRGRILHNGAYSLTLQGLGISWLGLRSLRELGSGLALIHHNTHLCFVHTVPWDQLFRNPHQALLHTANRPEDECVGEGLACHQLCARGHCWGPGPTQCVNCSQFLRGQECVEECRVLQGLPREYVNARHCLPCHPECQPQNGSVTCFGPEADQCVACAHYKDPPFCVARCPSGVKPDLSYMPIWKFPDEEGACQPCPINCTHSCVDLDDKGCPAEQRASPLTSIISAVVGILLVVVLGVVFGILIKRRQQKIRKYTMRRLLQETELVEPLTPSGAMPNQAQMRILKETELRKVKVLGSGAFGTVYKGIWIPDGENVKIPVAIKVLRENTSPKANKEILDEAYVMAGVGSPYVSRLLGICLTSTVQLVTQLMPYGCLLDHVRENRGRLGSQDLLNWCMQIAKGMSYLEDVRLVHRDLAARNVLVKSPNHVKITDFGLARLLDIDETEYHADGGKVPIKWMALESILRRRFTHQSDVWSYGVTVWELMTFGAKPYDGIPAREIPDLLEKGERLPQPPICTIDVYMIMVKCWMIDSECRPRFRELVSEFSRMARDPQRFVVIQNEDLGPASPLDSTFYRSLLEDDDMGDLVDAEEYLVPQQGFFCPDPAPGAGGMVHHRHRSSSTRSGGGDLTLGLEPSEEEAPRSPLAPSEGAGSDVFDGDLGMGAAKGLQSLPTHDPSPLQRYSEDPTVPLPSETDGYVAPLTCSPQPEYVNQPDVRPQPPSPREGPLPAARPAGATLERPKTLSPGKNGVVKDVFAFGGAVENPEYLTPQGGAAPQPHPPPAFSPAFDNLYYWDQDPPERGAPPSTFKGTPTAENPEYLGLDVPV

Row | Structure (SMILES) | viability [1] | Her2 level [2] | viability [3] | viability [4] | viability [5] | differential viability (reversal) ([6]; H69AR cells + 2 uM doxorubicin) | viability [6, 16] | viability [6, 17] | inhibition [7] | inhibition [8] | growth inhibition [9] | growth inhibition [10] | viability increase [11] | viability [12] | viability [13] | inhibition [14] | RAM network inhibition [15]
1 | CC1(C)CC(=O)C2=C(C1)NC(=O)CC2c1ccc(N(CCC#N)CCC#N)cc1 (stereo not drawn) | 101% | 120% (inactive) | 101% (inactive) | 101% (inactive) | 110% (inactive) | 23.6% (inactive) | 86.6% | 110% | -5.68% (inactive) | -1.8% (inactive) | -9.4% (inactive) | -8.29% (inactive) | 0.18% (inactive) | 91.5% (inactive) | 100% (inactive) | 1.41% (inactive) | 1.8% (inactive)
2 | CCCCCn1c(=O)[nH]c2cc(C(=O)NCCCN3CCCCC3)ccc2c1=O | 76% | 74.5% (inactive) | 76% (inactive) | 86.5% (inactive) | 88.7% (inactive) | 6.66% (inactive) | 82% | 88.7% | -6.76% (inactive) | 5.33% (inactive) | -6.6% (inactive) | 6.35% (inactive) | -2.74% (inactive) | 75.1% (inactive) | 77.5% (inactive) | -0.475% (inactive) | 0.41% (inactive)
3 | CCOC(=O)c1ccccc1NC(=O)c1ccc2c(=O)n3c(nc2c1)CCCCC3 | 87.5% | 84.5% (inactive) | 87.5% (inactive) | 84.9% (inactive) | 84.4% (inactive) | -9.15% (inactive) | 93.5% | 84.4% | -4.53% (inactive) | 0.67% (inactive) | -5.51% (inactive) | -0.78% (inactive) | -1.73% (inactive) | 82.5% (inactive) | 81.2% (inactive) | 1.7% (inactive) | 18.8% (active)
4 | CSc1nc2ccccc2c(=O)n1N | 109% | 94.5% (inactive) | 109% (inactive) | 93.9% (inactive) | 97.5% (inactive) | 4.46% (inactive) | 93.1% | 97.5% | -3.78% (inactive) | -1.48% (inactive) | -16.4% (inactive) | 6.12% (inactive) | -1.1% (inactive) | 92.2% (inactive) | 103% (inactive) | 1.75% (inactive) | 4.29% (inactive)
5 | O=C(Cn1c(=O)[nH]c2ccsc2c1=O)NC1CCCCCC1 | 110% | 97% (inactive) | 110% (inactive) | 111% (inactive) | 94.3% (inactive) | -2.65% (inactive) | 97% | 94.3% | -7.16% (inactive) | 2.17% (inactive) | -6.35% (inactive) | -17.4% (inactive) | 1.49% (inactive) | 106% (inactive) | 99.2% (inactive) | 0.875% (inactive) | 0.72% (inactive)
6 | Cn1c(=O)oc2cc(S(=O)(=O)N3CCCC(C(=O)NCC4COc5ccccc5O4)C3)ccc21 (stereo not drawn) | 77% | 79.5% (inactive) | 77% (inactive) | 83.6% (inactive) | 94% (inactive) | 3.15% (inactive) | 90.9% | 94% | 0.8% (inactive) | -2.79% (inactive) | -11.9% (inactive) | -20.4% (inactive) | 3.09% (inactive) | 86% (inactive) | 90.4% (inactive) | 0.04% (inactive) | 4.73% (inactive)
7 | CCc1ccccc1NC(=O)c1cnc2n(c1=O)CCS2 | 90.5% | 90% (inactive) | 90.5% (inactive) | 95% (inactive) | 91.6% (inactive) | 3.48% (inactive) | 88.1% | 91.6% | -1.33% (inactive) | -4.26% (inactive) | -7.06% (inactive) | 1.6% (inactive) | 3.48% (inactive) | 90.9% (inactive) | 97% (inactive) | 1.32% (inactive) | 5.66% (inactive)
8 | COc1ccc(S(=O)(=O)Cc2ccc(C(=O)N3CCN(c4ccccc4)CC3)o2)cc1 | 72.5% | 115% (inactive) | 72.5% (inactive) | 104% (inactive) | 84.4% (inactive) | -1.7% (inactive) | 86.1% | 84.4% | -2.8% (inactive) | -7.5% (inactive) | -11.7% (inactive) | -18.9% (inactive) | -2.99% (inactive) | 88.8% (inactive) | 89.3% (inactive) | 0.76% (inactive) | 8.54% (inactive)
9 | O=C(c1ccco1)N1CCN(C2=NS(=O)(=O)c3ccccc32)CC1 | 104% | 142% (inactive) | 104% (inactive) | 99.1% (inactive) | 94.8% (inactive) | 3.94% (inactive) | 90.8% | 94.8% | -1.69% (inactive) | -12.7% (inactive) | -13.5% (inactive) | -1.96% (inactive) | -2.12% (inactive) | 93.1% (inactive) | 96.3% (inactive) | 0.41% (inactive) | 6.34% (inactive)
